Several values for one entry are separate records, joined by “and”; a condition that tells them apart may be missing. Equal entries are not always repeated.

For one experiment, the target named is Ribosomal protein S6 kinase alpha-6 (Homo sapiens) (UniProt Q9UK32). The note with it: at 0.1 µM.
Sequence of Ribosomal protein S6 kinase alpha-6 (Homo sapiens) (Q9UK32 whole entry): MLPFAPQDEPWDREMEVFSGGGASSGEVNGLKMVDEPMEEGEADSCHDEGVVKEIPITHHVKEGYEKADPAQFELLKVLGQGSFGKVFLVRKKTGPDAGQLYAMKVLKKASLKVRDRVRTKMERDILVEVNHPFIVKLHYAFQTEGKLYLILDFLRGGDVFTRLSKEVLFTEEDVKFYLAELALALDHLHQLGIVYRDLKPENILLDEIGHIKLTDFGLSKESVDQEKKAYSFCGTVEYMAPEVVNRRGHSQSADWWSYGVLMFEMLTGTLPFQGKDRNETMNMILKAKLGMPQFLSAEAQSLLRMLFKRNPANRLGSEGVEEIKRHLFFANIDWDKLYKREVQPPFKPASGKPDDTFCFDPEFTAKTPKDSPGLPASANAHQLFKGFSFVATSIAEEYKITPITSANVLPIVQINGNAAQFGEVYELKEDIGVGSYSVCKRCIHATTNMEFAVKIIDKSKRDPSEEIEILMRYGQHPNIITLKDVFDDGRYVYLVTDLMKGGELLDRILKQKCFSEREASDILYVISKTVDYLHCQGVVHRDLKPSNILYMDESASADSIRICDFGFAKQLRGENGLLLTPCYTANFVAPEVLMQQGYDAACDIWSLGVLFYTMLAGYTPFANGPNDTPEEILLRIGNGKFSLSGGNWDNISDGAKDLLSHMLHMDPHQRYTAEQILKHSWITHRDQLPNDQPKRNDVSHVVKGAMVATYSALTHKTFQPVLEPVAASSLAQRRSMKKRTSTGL
One may read the inhibition as the change of the read-out against control, counted positive when it falls. `CCCNc1cccc(-n2ncc3c(N/N=C/c4ccncc4)ncnc32)c1`: the inhibition is 0.53%.
Turning to `COC(=O)Nc1nc2ccc(Oc3ccc(NC(=O)Nc4cc(C(F)(F)F)ccc4F)cc3)cc2s1`, the inhibition turned out to be 0.36%.
For the molecule `N#Cc1ccc2c(-c3ccnc(NC4CC4)n3)c(-c3ccc(F)cc3)nn2c1`, the inhibition worked out at 1.23%.
As to `Fc1cccc(COc2ccc(Nc3ncncc3C#Cc3ccccc3)cc2Cl)c1`, the inhibition was determined as 1.21%.
Consider `NS(=O)(=O)c1cccc(N/C=C2\C(=O)Nc3ccccc32)c1`, for which the inhibition turned out to be 4.77%.
With `COc1ccccc1-c1cc(/C=C2\C(=O)Nc3ncc(Br)cc32)cc(Br)c1O`, the inhibition was -0.23%.
On the same count and under the same terms, the result for `COC(=O)Nc1nc2cc(Oc3ccc(NC(=O)Nc4ccccc4)cc3)ccc2[nH]1` reads 1.27%; that for `O=C(O[C@H]1CN[C@H](C#Cc2cc3ncnc(Nc4ccc5c(cnn5Cc5ccccc5)c4)c3s2)C1)N1CCOCC1`, -1.39%.
On to `CCn1c(-c2nonc2N)nc2cncc(C(=O)NCCNC)c21`, for which the inhibition turned out to be 9.72%.
As to `Cc1cc(O)cc(C)c1/C=C/c1cncc(C(=O)OC(C)(C)C)c1`, the inhibition turned out to be 0.33%.
Turning to `N#Cc1cccc(Nc2ncc(-c3ccccc3)o2)c1`, the inhibition is -0.19%.
Regarding `CNC(=O)c1sc(-n2cnc3cc(OC)c(OC)cc32)cc1OCc1ccccc1C(F)(F)F`, the inhibition was 0.81%.
Same read-out and setting: next, `COc1ccc2ncn(-c3cc(O[C@H](C)c4ccccc4C(F)(F)F)c(C(N)=O)s3)c2c1`: 1.31%; `COc1ccc(-c2nn3ncccc3c2-c2ccnc(Nc3ccc(F)c(F)c3)n2)cc1`: 1.78%.
As to `Cc1cc(O)cc(C)c1/C=C/c1cncc(C(N)=O)c1`, the inhibition came out at 0.72%.
In the case of `Fc1ccc(Nc2nccc(-c3c(-c4ccc(C(F)(F)F)cc4)nn4ncccc34)n2)cc1F`, the inhibition turned out to be 1.29%.
In the case of `c1ccc(-c2n[nH]cc2-c2ccnc(-c3ccc(OCCn4ccnc4)cc3)c2)nc1`, the inhibition is 0.75%.
Consider `COc1cc(N2CCN(C(C)C)CC2)ccc1Nc1nc(Nc2cccc(F)c2C(=O)O)c2cc[nH]c2n1`, for which the inhibition turned out to be 2.17%.
Regarding `CS(=O)(=O)Nc1ccc(-c2cc(-c3ccccc3)cc(C(N)=O)c2N)cc1`, the inhibition was -1.16%.
On the same count and under the same terms, next, `Nc1ncnc2occ(-c3ccc(NC(=O)Nc4cc(C(F)(F)F)ccc4F)cc3)c12`: -2.74% and 0.37%.
For the molecule `COc1cc2c(cc1Nc1nc(Nc3cccc(F)c3C(N)=O)c3cc[nH]c3n1)N(C(=O)CN1CCN(C(C)C)CC1)CC2`, the inhibition worked out at 3.57%.
As to `CCS(=O)(=O)c1ccc(OC)c(Nc2ncc(-c3cccc(C(C)=O)c3)o2)c1`, the inhibition is 1%.
In the case of `CC(C)c1ccc(-c2cc(-c3c[nH]nc3-c3ccccn3)ccn2)cc1`, the inhibition is 0.05%.
Consider `O=C(O[C@H]1CN[C@H](C#Cc2cc3ncnc(Nc4ccc5c(ccn5Cc5cc(F)ccc5F)c4)c3s2)C1)N1CCOCC1`, for which the inhibition worked out at 1.53%.
Still for that read-out and setting: the result for `CN(c1ccc(NC(=O)NCCN2CCOCC2)cc1)c1ccnc(Nc2ccc(CS(C)(=O)=O)cc2)n1` reads 1.79%; that for `NS(=O)(=O)c1ccc(N/N=C2\C(=O)Nc3cccc(CCc4ccncc4)c32)cc1`, 3.11%.
Regarding `CNC(=O)c1cncc(/C=C/c2ccccc2C)c1`, the inhibition stood at 0.45%.
`CN1CCC(C(=O)Nc2n[nH]c3nc(-c4ccc(O)cc4)c(Br)cc23)CC1`: the inhibition is 2.77% and 0.98%.
Same read-out and setting: next, `COc1c(C(N)=O)cc(-c2ccc(Cl)cc2)cc1-c1ccc(S(N)(=O)=O)cc1`: 2.25%.
As for `CN1CCN(Cc2ccc(-c3cc4ncnc(Nc5ccc(OCc6cccc(F)c6)c(Cl)c5)c4s3)o2)CC1`, the inhibition is 1.22% and 1.16%.
As for `NC(=O)c1ccc2c(-c3ccnc(NCCCO)n3)c(-c3ccc(F)cc3)nn2c1`, the inhibition worked out at 2.24%.

The target is the same in another experiment. The following applies: at 1 µM.
With `CCCNc1cccc(-n2ncc3c(N/N=C/c4ccncc4)ncnc32)c1`, the inhibition is 3.54%.
For `COC(=O)Nc1nc2ccc(Oc3ccc(NC(=O)Nc4cc(C(F)(F)F)ccc4F)cc3)cc2s1`, the inhibition turned out to be 1.65%.
For the molecule `N#Cc1ccc2c(-c3ccnc(NC4CC4)n3)c(-c3ccc(F)cc3)nn2c1`, the inhibition worked out at 1.24%.
On to `Fc1cccc(COc2ccc(Nc3ncncc3C#Cc3ccccc3)cc2Cl)c1`, for which the inhibition turned out to be 1.91%.
For the molecule `NS(=O)(=O)c1cccc(N/C=C2\C(=O)Nc3ccccc32)c1`, the inhibition came out at 22.4%.
Regarding `COc1ccccc1-c1cc(/C=C2\C(=O)Nc3ncc(Br)cc32)cc(Br)c1O`, the inhibition turned out to be 2.05%.
Still for that read-out and setting: the result for `COC(=O)Nc1nc2cc(Oc3ccc(NC(=O)Nc4ccccc4)cc3)ccc2[nH]1` reads 0.36%; that for `O=C(O[C@H]1CN[C@H](C#Cc2cc3ncnc(Nc4ccc5c(cnn5Cc5ccccc5)c4)c3s2)C1)N1CCOCC1`, -1.11%; that for `CCn1c(-c2nonc2N)nc2cncc(C(=O)NCCNC)c21`, 37.3%.
The same measure, in the same setting: the result for `Cc1cc(O)cc(C)c1/C=C/c1cncc(C(=O)OC(C)(C)C)c1` reads 1.11%; that for `N#Cc1cccc(Nc2ncc(-c3ccccc3)o2)c1`, -0.13%.
`CNC(=O)c1sc(-n2cnc3cc(OC)c(OC)cc32)cc1OCc1ccccc1C(F)(F)F`: the inhibition was determined as 1.47%.
On the same count and under the same terms, the result for `COc1ccc2ncn(-c3cc(O[C@H](C)c4ccccc4C(F)(F)F)c(C(N)=O)s3)c2c1` reads 9.8%.
For `COc1ccc(-c2nn3ncccc3c2-c2ccnc(Nc3ccc(F)c(F)c3)n2)cc1`, the inhibition amounted to 1.98%.
On to `Cc1cc(O)cc(C)c1/C=C/c1cncc(C(N)=O)c1`, for which the inhibition came out at 1.18%.
Take `Fc1ccc(Nc2nccc(-c3c(-c4ccc(C(F)(F)F)cc4)nn4ncccc34)n2)cc1F`: the inhibition worked out at 0.66%.
In the case of `c1ccc(-c2n[nH]cc2-c2ccnc(-c3ccc(OCCn4ccnc4)cc3)c2)nc1`, the inhibition was determined as 1.74%.
On the same count and under the same terms, next, `COc1cc(N2CCN(C(C)C)CC2)ccc1Nc1nc(Nc2cccc(F)c2C(=O)O)c2cc[nH]c2n1`: 13%; `CS(=O)(=O)Nc1ccc(-c2cc(-c3ccccc3)cc(C(N)=O)c2N)cc1`: 0.06%.
Still for that read-out and setting: the result for `Nc1ncnc2occ(-c3ccc(NC(=O)Nc4cc(C(F)(F)F)ccc4F)cc3)c12` reads 9.97% and 5.9%; that for `COc1cc2c(cc1Nc1nc(Nc3cccc(F)c3C(N)=O)c3cc[nH]c3n1)N(C(=O)CN1CCN(C(C)C)CC1)CC2`, 11.7%; that for `CCS(=O)(=O)c1ccc(OC)c(Nc2ncc(-c3cccc(C(C)=O)c3)o2)c1`, 2.13%.
For `CC(C)c1ccc(-c2cc(-c3c[nH]nc3-c3ccccn3)ccn2)cc1`, the inhibition was -0.11%.
For the molecule `O=C(O[C@H]1CN[C@H](C#Cc2cc3ncnc(Nc4ccc5c(ccn5Cc5cc(F)ccc5F)c4)c3s2)C1)N1CCOCC1`, the inhibition came to 2.42%.
Still for that read-out and setting: next, `CN(c1ccc(NC(=O)NCCN2CCOCC2)cc1)c1ccnc(Nc2ccc(CS(C)(=O)=O)cc2)n1`: 2.33%; `NS(=O)(=O)c1ccc(N/N=C2\C(=O)Nc3cccc(CCc4ccncc4)c32)cc1`: 7.42%; `CNC(=O)c1cncc(/C=C/c2ccccc2C)c1`: 0.63%.
`CN1CCC(C(=O)Nc2n[nH]c3nc(-c4ccc(O)cc4)c(Br)cc23)CC1`: the inhibition was 12.7% and 9.62%.
As for `COc1c(C(N)=O)cc(-c2ccc(Cl)cc2)cc1-c1ccc(S(N)(=O)=O)cc1`, the inhibition was 3.2%.
In the case of `CN1CCN(Cc2ccc(-c3cc4ncnc(Nc5ccc(OCc6cccc(F)c6)c(Cl)c5)c4s3)o2)CC1`, the inhibition was 2.87% and 4.99%.
For `NC(=O)c1ccc2c(-c3ccnc(NCCCO)n3)c(-c3ccc(F)cc3)nn2c1`, the inhibition amounted to 2.84%.

The values are drawn from ChEMBL document CHEMBL1961873, “Compounds: GSK PKIS; Assays: Nanosyn kinase panel” (2012).
